CHT block: inhibits the human high affinity choline transporter | AID 488975 | Q9GZV3 | 310,000 tested, 0.86% active | CHT-expressing cells, membrane potential dye, choline response; hits give low values | B-score at 10 µM;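 active means B-score over 3 SD under the library average, and starting fluorescence ratio not unusually high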;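 further: choline stimulus applied at its EC90 after an EC20 pre-addition; B-score computed on integrated fluorescence ratio after choline addition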
CHT allo act: allosteric activators of human choline transporter CHT. Q9GZV3. CHT-expressing cells, membrane potential dye, choline EC20; hits give high values; LV-AA mutant CHT in HEK293 cells. B-score at 10 µM. 310,000 tested, 0.49% active. AID 488977;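 active means initial fluorescence not abnormally high and integrated response B-score, plate-corrected, over 3 SD above library mean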
TMEM16A act: activates or potentiates the mouse TMEM16A chloride channel; 340,000 tested, 0.3% active; HEK293 TMEM16A/YFP-H148Q/I152L, iodide quench fluorescence; hits give low values; AID 623877; B-score at 10 µM;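 active means fluorescence-ratio B-score plate-corrected deviation score at least 3 library SD below zero, with starting fluorescence score within 5 deviations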;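 further: channel opened by trigger with iodide after compound preincubation; score built on the fluorescence ratio of max minus min over baseline; more negative score means more quench and so TMEM16A activation or potentiation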
Target sequence (Q8BHY3 whole entry, looked up): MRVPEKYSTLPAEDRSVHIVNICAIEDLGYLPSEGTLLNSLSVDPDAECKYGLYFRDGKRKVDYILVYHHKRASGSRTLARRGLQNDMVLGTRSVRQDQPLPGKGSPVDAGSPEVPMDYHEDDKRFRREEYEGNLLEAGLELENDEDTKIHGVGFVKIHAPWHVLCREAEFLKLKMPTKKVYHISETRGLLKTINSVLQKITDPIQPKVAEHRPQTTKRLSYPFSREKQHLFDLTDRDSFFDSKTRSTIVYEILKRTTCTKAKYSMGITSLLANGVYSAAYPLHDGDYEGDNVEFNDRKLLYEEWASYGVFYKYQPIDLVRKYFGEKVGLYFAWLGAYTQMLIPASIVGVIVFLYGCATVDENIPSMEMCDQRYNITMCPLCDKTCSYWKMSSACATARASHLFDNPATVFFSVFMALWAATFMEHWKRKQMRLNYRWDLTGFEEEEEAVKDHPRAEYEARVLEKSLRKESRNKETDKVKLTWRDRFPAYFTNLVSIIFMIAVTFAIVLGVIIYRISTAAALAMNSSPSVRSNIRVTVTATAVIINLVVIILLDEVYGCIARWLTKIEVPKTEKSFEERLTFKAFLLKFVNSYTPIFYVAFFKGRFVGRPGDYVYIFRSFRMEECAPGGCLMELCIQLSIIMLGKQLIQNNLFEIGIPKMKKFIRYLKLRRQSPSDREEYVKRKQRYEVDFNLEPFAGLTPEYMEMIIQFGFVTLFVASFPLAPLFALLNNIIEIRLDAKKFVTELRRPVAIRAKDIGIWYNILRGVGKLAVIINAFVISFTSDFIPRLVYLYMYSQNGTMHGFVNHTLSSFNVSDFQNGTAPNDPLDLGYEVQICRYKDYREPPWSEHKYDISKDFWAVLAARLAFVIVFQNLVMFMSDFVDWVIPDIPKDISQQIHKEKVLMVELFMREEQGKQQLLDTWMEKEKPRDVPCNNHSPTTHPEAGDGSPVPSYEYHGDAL
ANO1 block: inhibitors of mouse TMEM16A calcium-activated chloride channel; Q8BHY3; HEK293 TMEM16A/YFP iodide influx fluorescence, ionomycin; normalized B-score (activity score, 25-100; higher = stronger inhibition) at 10 µM; 310,000 tested, 1.2% active; AID 588511;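 active means ratio plate-corrected score three or more library SD toward inhibition, starting fluorescence score within five deviations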;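 further: score derived from kinetic fluorescence span divided by baseline fluorescence per well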
Kir21 block: blocks the mouse Kir2.1 inward-rectifier potassium channel; AID 1672; B-score at 10 µM; 310,000 tested, 0.85% active; P35561; HEK293-Kir2.1, FluxOR thallium flux fluorescence; hits give low values;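 active means fluorescence ratio B-score at or below minus 3 SD of library scores, with starting-brightness B-score within 2 SD, cut at about -4.2 in these data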;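 further: channel flux triggered by added potassium and thallium sulfate stimulus; B-score of peak minus minimum fluorescence over baseline after thallium stimulus; more negative B-score means stronger Kir2.1 block with less thallium influx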
Rce1 inh: blocks yeast Ras-converting enzyme | Q03530 | AID 2563 | calls only | yeast membranes, quenched prenylated peptide cleavage fluorescence | 290,000 tested, 0.27% active;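 active means fall in fluorescence gain of 50% or more versus controls, with final raw signal at or below 3038400; inconclusive means same 50% fall but final raw signal above 3038400; inactive means fall in fluorescence gain under 50%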
CHT block conf: human CHT inhibition, confirmatory screen. shares compounds with CHT block. CHT-expressing cells, choline membrane potential dye; LV-to-AA substituted CHT, HEK293 cells. CHT activity remaining % of control (hits give low values), % at 10 µM. 2,400 tested, 70% active;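 active means choline transporter activity left, mean of duplicates at 10 µM, below buffer-only control mean minus 3 SD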;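 further: depolarization triggered by choline at its EC90 following an EC20 pre-addition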
HEK293 MPD ctr: CHT inhibitor counter-screen hit in parental HEK293 cells | shares compounds with CHT block | membrane potential ratio readout (active if shifted either direction beyond buffer ±3SD; no single direction) at 10 µM | 2,400 tested, 4% active | membrane potential dye, choline response; active = decrease or increase beyond buffer ±3SD | AID 493222;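 further: parental cells lack the transporter so any hit is non-specific; ratio is peak minus trough fluorescence over baseline after EC90 choline challenge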
Numbers stand for hits; 0 = inactive; ? = inconclusive; - = not tested or not shown; + = active, no number. The list is not random: actives were taken first. Their share in the collection is about 3.2%.

SMILES	CHT block	CHT allo act	TMEM16A act	ANO1 block	Kir21 block	Rce1 inh	CHT block conf	HEK293 MPD ctr
O=C(NCCc1ccc(F)cc1)Nc1ccc([N+](=O)[O-])cc1	0	0	0	0	0	0	-	-
CCCOc1ccc(C2=CSC3=NCCN23)cc1	0	0	0	0	0	0	-	-
O=C(COC(=O)CCCSc1nc2ccccc2[nH]1)NC(=O)NC1CCCC1	-7.3	0	0	0	0	0	62%	0
CCCCC[C@H](O)/C=C/[C@@H]1[C@@H](C/C=C\CCCC(=O)O)[C@@H](O)C[C@H]1O	-5.9	0	0	0	0	0	33%	0
c1ccc(-c2ccccc2OCc2nnc3n2CCC3)cc1	-5.3	0	0	0	0	0	60%	0
Cc1ccnc(SCc2cc(=O)c(OC(=O)c3ccc(S(=O)(=O)N(C)C)cc3)co2)n1	-6.5	0	0	0	0	0	58%	0
O=C(NCCCn1ccnc1)c1cnn2c1NC(c1ccccc1)CC2C(F)(F)F (stereo not drawn)	-14	0	0	0	0	0	9.0%	0
NC(=O)c1ccc(NCCc2ccccc2)c([N+](=O)[O-])c1	-5	0	0	0	0	0	0	0
Cc1ccc(S(=O)(=O)CCNC(=O)Cc2ccc(Cl)cc2)cc1	0	0	0	0	0	0	-	-
Cc1cc(N2CCN(Cc3cn(C)nc3-c3cccc(Cl)c3)CC2)cc(C)n1	0	0	0	0	0	0	-	-
CCCCOc1cccc(C(=O)NNC(=S)NC2CCCCC2)c1	-8.8	0	0	0	0	0	69%	0
CCn1c(SCC(=O)N=Nc2c(O)[nH]c3ccccc23)nc2ccccc21	-7	0	0	0	0	0	54%	0
N#C/C(=C(/O)CCl)c1nc(-c2ccccc2)cs1	-8.41	0	0	0	0	0	-31.8%	0
O=C(NC1CCCC1)c1sc(=S)n2c1[nH]c(=O)c1ccccc12	-5	0	0	0	0	0	0	0
COc1ccc(OC)c(C(c2c(O)nc(SC)[nH]c2=O)c2c(O)nc(SC)[nH]c2=O)c1	0	0	0	0	0	-	-	-
CN1CCN(CCC=C2c3ccccc3Sc3ccc(S(=O)(=O)N(C)C)cc32)CC1	0	0	0	0	-	-	-	-
CCN1CCN(C(=O)c2ccc3nc(-c4ccccc4)c(-c4ccccc4)nc3c2)CC1	-7.02	0	0	0	0	0	22.0%	0
CCCCCNC(=O)c1ccc2c(=O)[nH]c3c(C(=O)NCC4CCCO4)sc(=S)n3c2c1 (stereo not drawn)	-7.8	0	0	0	0	-	35%	0
Cc1ccsc1CN(C)CC(=O)NCC(=O)Nc1ccc(F)c(F)c1F	-	-	0	-	-	-	-	-
Cc1ccc(CNC(=O)c2ccccc2NC(=O)CN2CC(C)OC(C)C2)cc1 (stereo not drawn)	0	0	0	0	0	0	-	-
Cc1[nH]n(-c2cccc3ccccc23)c(=O)c1/C=N/NC(=O)c1cccc([N+](=O)[O-])c1	0	0	0	0	0	0	-	-
COc1ccc(CCN(C)C(=O)c2ccc(COc3ccccc3)o2)cc1OC	-6.9	0	0	0	-5.8	0	55%	0
COc1ccc(CCNc2ccc(C(CC(N)=O)NC(=O)c3cc(C)cc(C)c3)cc2[N+](=O)[O-])cc1 (stereo not drawn)	0	0	0	0	0	0	-	-
CC1CCN(CCc2nc3cc(NS(=O)(=O)c4ccc(F)cc4)ccc3n2C)CC1	0	0	0	0	0	0	-	-
Cc1nn(Cc2ccccc2)c(Cl)c1/C=C1\NC(=S)NC1=O	-7.71	0	0	0	0	0	0	0
SMILES	CHT block	CHT allo act	TMEM16A act	ANO1 block	Kir21 block	Rce1 inh	CHT block conf	HEK293 MPD ctr
O=C(CCCSc1nc2ccccc2[nH]1)N1CCN(c2ccccc2)CC1	-5	0	0	0	0	0	58%	0
Cc1c(C(=O)Nc2ccccc2N2CCN(C)CC2)oc2ccc(F)cc12	-	-	0	-	-	-	-	-
COc1ccccc1C(=O)NCCC(=O)N1CCN(C(C)=O)CC1	0	0	0	0	0	0	-	-
CCOCCCN(C)C1CCN(C(=O)c2oc3ccccc3c2NC(=O)Cc2ccc(F)cc2)CC1	0	0	0	0	0	0	-	-
NC(=O)c1ccc[n+](CC(=O)Nc2ccccc2C(=O)O)c1	0	0	0	0	0	0	-	-
CCCCn1c(SCC(=O)c2cc(OC)ccc2OC)nc2cc(S(N)(=O)=O)ccc21	0	0	0	0	0	0	-	-
Nc1ccc(Cl)c[n+]1Cc1cccc2cccnc12	0	0	0	0	0	0	-	-
Cn1c(-c2ccc(F)cc2)cnc1NCc1ccccc1	-5.03	0	-	0	0	0	0	0
Cc1nn(CC(=O)Nc2ccc(Br)cc2F)c(=O)c2cccn12	0	0	0	0	0	0	-	-
CCOc1ccc(Br)cc1S(=O)(=O)N1CCCC1	-5.07	0	0	0	0	0	66.8%	0
CCOC(=O)CC1=C(C(=O)OCC)C(c2cccs2)C(C#N)=C(N)O1 (stereo not drawn)	-5.31	0	0	0	0	0	0	0
CCN(CC(=O)NC1CCS(=O)(=O)C1)S(=O)(=O)c1ccc(Cl)c(C(F)(F)F)c1 (stereo not drawn)	-	-	0	-	-	-	-	-
S=C(NCCc1cccc(Cl)c1)NCc1ccccc1	0	0	0	0	0	0	-	-
CN1C[C@@H]2C(c3ccc(C(F)(F)F)cc3)C3(c4cccnc4)CC2(C3)[C@H]1c1ccccc1 (stereo partly drawn)	-5.2	0	0	0	0	0	70%	0
O=C(Cc1c[nH]c2ccccc12)NCC(=O)Nc1ccc(F)c(F)c1F	-	-	0	-	-	-	-	-
CCCCCN(C(=O)CCC(=O)OCc1ccc(C(C)(C)C)cc1)c1c(N)n(CCCC)c(=O)[nH]c1=O	0	0	0	0	0	0	-	-
CCOC(=O)c1c(CS(=O)(=O)c2ccccc2)n(C)c2cc(Br)c(O)c(CN(C)C)c12	0	0	0	0	0	0	-	-
COc1ccccc1CNC(=O)COC(=O)C1CCN(c2ccc(C(F)(F)F)cn2)CC1	0	0	0	0	0	0	-	-
CC(C)n1cnc2c(N(C)c3cccc(Cl)c3)nc(N(CCO)CCO)nc21	-6.63	0	0	0	0	0	52.2%	0
Oc1ccccc1NCC(O)Cn1ccc2ccccc21 (stereo not drawn)	0	0	0	0	0	0	-	-
O=C(OCC(=O)N1CCN(c2ccccc2)CC1)c1ccccc1NCCO	0	0	0	0	0	0	-	-
CNc1oc(Cc2cccc3ccccc23)nc1C#N	-6.9	0	0	0	0	0	56%	0
CN(Cc1ccccc1F)C(=O)CCCNC(=O)c1ccc(Cl)cc1	-5.8	0	0	0	0	0	55%	0

Screens as filed in PubChem.
